# The panel holds about 83,000 compounds, 20% with a hit somewhere; the sample as a whole holds those more often.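 Single-concentration screen, 48 h exposure, 96-well plates. Endpoint: percent growth. Below 10 = active.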 A number with no mark means an inactive call. Active and inactive are the calls of the source.
# System: OVCAR-8 ovarian
# Assay: NCI-60 one-dose screen, 48 h (100 = growth as untreated, 0 = no growth, -100 = all killed)
# Conditions: 10 µM
row,Structure (SMILES),growth
1,O=C(COc1ccc(-c2nc3ccccc3[nH]2)cc1)N=Nc1c(O)[nH]c2ccccc12,78.4%
2,C[C@]12CC[C@H]3[C@@H](CC=C4C[C@@H](O)CC[C@@]43C)[C@@H]1CC[C@@H]2C(=O)C/C=N/O,91.9%
3,COc1ccc(N2CCN(c3nc(-c4ccccc4)c(C#N)c(=O)[nH]3)CC2)cc1,102%
4,CCCCCCCCCCCC(=O)NCCCN(C)C,93.7%
5,COc1cccc(-c2nnc(COc3ccc(-c4nc5ccccc5[nH]4)cc3OC)o2)c1,67.3%
6,N/C(=N\O)c1cn(C2OC(CO)C(O)C2O)c2ncnc(N)c12 (stereo unspecified),-14.4% (active)
7,Nc1ccc(C2=CC(c3ccc(Cl)cc3)N3C=CSC3=N2)cc1 (stereo unspecified),-1.84% (active)
8,O=[N+]([O-])c1cc2ncccc2c2ncccc12,63.3%
9,O=C(CCc1ccccc1)N1CCN(C(=O)CCc2ccccc2)CC1,96%
10,COc1ccc(CCc2nc3cc(-c4c(C)noc4C)ccc3n2CCN2CCOCC2)cc1,34.6%
11,CCOC(=O)C(=O)Cc1cccnn1,103%
12,FC(F)(F)c1ccc(-c2nc(-c3nc4cc(Cl)c(Cl)cc4[nH]3)c3ccccn23)cc1,63.3%
13,COc1cc(CSc2nc3ccc(C)cc3c(=O)n2-c2ccccc2)cc(OC)c1OC,52.9%
14,CC(C)C[C@H](NC(=O)Cn1ccc2ccccc2c1=O)B(O)O,88.2%
15,CCCCC(=O)N(c1ccc(Nc2c3ccccc3nc3cc([N+](=O)[O-])ccc23)cc1)S(C)(=O)=O,71.7%
16,N#Cc1ncc(-c2cc(F)ccc2F)c(NC2CCCCCC2)n1,88.4%
17,Cc1nnc2c3nnc(-c4ccc(Cl)cc4)n3c3ccccc3n12,98.1%
18,O=CNc1c(Cl)cc2c(c1Cl)Cc1cc([N+](=O)[O-])ccc1-2,58.8%
19,O=C(Nc1ccc(OS(=O)(=O)Cc2ccccc2)cc1)C12CC3CC(CC(C3)C1)C2,91.4%

row,Structure (SMILES),growth
1,COc1cc(CSc2nc3ccc(C)cc3c(=O)n2Cc2ccccc2)cc(OC)c1OC,35.2%
2,CC(=O)[C@H]1CC[C@H]2[C@@H]3CC[C@@H]4CC=C(C=O)C[C@]4(C)[C@H]3CC[C@]12C,97.8%
3,O=[N+]([O-])c1ccc(Br)o1,108%
4,CCc1nn2c(-c3cc(OC)c(OC)c(OC)c3)c(-c3cc(OC)c(OC)c(OC)c3)nc2s1,95.6%
5,N#Cc1c2c([nH]c(=O)c1C(N)=O)CCCCC2,102%
6,COC(=O)[C@]12CC[C@@H](C)[C@H](C)[C@@H]1C1=CC[C@@H]3[C@@]4(C)CC(=O)[C@H](O)[C@@]5(C)COC(=C45)C[C@@]3(C)[C@]1(C)CC2,-45.2% (active)
7,C=CCNCCCN1C(=O)c2ccc3c4c(ccc(c24)C1=O)C(=O)N(CCCNCC=C)C3=O,-14.5% (active)
8,COc1ccc(Cn2cc3c(c2-c2cc(OC)c(OC)c(OC)c2)CCc2cnoc2-3)cc1N,28%
9,Cc1ccc2nc(-c3ccc(OCC(=O)N=Nc4c(O)[nH]c5ccccc45)cc3)[nH]c2c1,18.5%
10,COc1cc(OC)cc(-c2n/c(=C\c3c(O)[nH]c4ccc(OC)cc34)cc3c2=Nc2ccccc2-3)c1,72.7%
11,O=c1ccc2nc(-c3ccccc3)nn(-c3ccccc3)c-2c1,-2.36% (active)
12,NS(=O)(=O)c1ccc(N2N=C(c3ccc(-c4ccccc4)cc3)CC2c2ccc(Cl)cc2)cc1 (stereo unspecified),78%
13,O=C(NC1CCCC1)c1ccc(N2CCC(NCc3cccc(C(F)(F)F)c3)CC2)cc1,95.2%
14,COc1cc(OC)cc(-c2ccc(-c3ccc(C(=N)N)cn3)o2)c1,9.75% (active)
15,COc1ccc(-c2oncc2-c2cc(OC)c3c(c2)OCO3)cc1,35.6%
16,COc1cc2ccnc(C=O)c2cc1OC,44.2%
17,N#Cc1ccc(-n2cnc(NC(=O)[C@H]3CCN(C#N)C3)c2)cc1,15.5%
18,Oc1ccccc1-c1nnc(Cn2c(Cc3cccc4ccccc34)nc3ccccc32)o1,101%
19,Fc1ccc(Nc2ccnc(N3CCN(c4ccnc5cc(Cl)ccc45)CC3)n2)cc1,36.6%

# System: OVCAR-5 ovarian
# Assay: as above
# Conditions: 10 µM
row,Structure (SMILES),growth
1,O=C(COc1ccc(-c2nc3ccccc3[nH]2)cc1)N=Nc1c(O)[nH]c2ccccc12,116%
2,C[C@]12CC[C@H]3[C@@H](CC=C4C[C@@H](O)CC[C@@]43C)[C@@H]1CC[C@@H]2C(=O)C/C=N/O,106%
3,COc1ccc(N2CCN(c3nc(-c4ccccc4)c(C#N)c(=O)[nH]3)CC2)cc1,105%
4,CCCCCCCCCCCC(=O)NCCCN(C)C,91.1%
5,COc1cccc(-c2nnc(COc3ccc(-c4nc5ccccc5[nH]4)cc3OC)o2)c1,119%
6,N/C(=N\O)c1cn(C2OC(CO)C(O)C2O)c2ncnc(N)c12 (stereo unspecified),24.3%
7,Nc1ccc(C2=CC(c3ccc(Cl)cc3)N3C=CSC3=N2)cc1 (stereo unspecified),-66.1% (active)
8,O=[N+]([O-])c1cc2ncccc2c2ncccc12,98.3%
9,O=C(CCc1ccccc1)N1CCN(C(=O)CCc2ccccc2)CC1,110%
10,COc1ccc(CCc2nc3cc(-c4c(C)noc4C)ccc3n2CCN2CCOCC2)cc1,49.8%
11,CCOC(=O)C(=O)Cc1cccnn1,103%
12,FC(F)(F)c1ccc(-c2nc(-c3nc4cc(Cl)c(Cl)cc4[nH]3)c3ccccn23)cc1,88.6%
13,COc1cc(CSc2nc3ccc(C)cc3c(=O)n2-c2ccccc2)cc(OC)c1OC,46.4%
14,CC(C)C[C@H](NC(=O)Cn1ccc2ccccc2c1=O)B(O)O,76.9%
15,CCCCC(=O)N(c1ccc(Nc2c3ccccc3nc3cc([N+](=O)[O-])ccc23)cc1)S(C)(=O)=O,96.9%
16,N#Cc1ncc(-c2cc(F)ccc2F)c(NC2CCCCCC2)n1,98.9%
17,Cc1nnc2c3nnc(-c4ccc(Cl)cc4)n3c3ccccc3n12,100%
18,O=CNc1c(Cl)cc2c(c1Cl)Cc1cc([N+](=O)[O-])ccc1-2,82.3%
19,O=C(Nc1ccc(OS(=O)(=O)Cc2ccccc2)cc1)C12CC3CC(CC(C3)C1)C2,104%

row,Structure (SMILES),growth
1,COc1cc(CSc2nc3ccc(C)cc3c(=O)n2Cc2ccccc2)cc(OC)c1OC,45.4%
2,CC(=O)[C@H]1CC[C@H]2[C@@H]3CC[C@@H]4CC=C(C=O)C[C@]4(C)[C@H]3CC[C@]12C,96.9%
3,O=[N+]([O-])c1ccc(Br)o1,95.4%
4,CCc1nn2c(-c3cc(OC)c(OC)c(OC)c3)c(-c3cc(OC)c(OC)c(OC)c3)nc2s1,90%
5,N#Cc1c2c([nH]c(=O)c1C(N)=O)CCCCC2,97.2%
6,COC(=O)[C@]12CC[C@@H](C)[C@H](C)[C@@H]1C1=CC[C@@H]3[C@@]4(C)CC(=O)[C@H](O)[C@@]5(C)COC(=C45)C[C@@]3(C)[C@]1(C)CC2,-40.4% (active)
7,C=CCNCCCN1C(=O)c2ccc3c4c(ccc(c24)C1=O)C(=O)N(CCCNCC=C)C3=O,-44.6% (active)
8,COc1ccc(Cn2cc3c(c2-c2cc(OC)c(OC)c(OC)c2)CCc2cnoc2-3)cc1N,52.4%
9,Cc1ccc2nc(-c3ccc(OCC(=O)N=Nc4c(O)[nH]c5ccccc45)cc3)[nH]c2c1,104%
10,COc1cc(OC)cc(-c2n/c(=C\c3c(O)[nH]c4ccc(OC)cc34)cc3c2=Nc2ccccc2-3)c1,122%
11,O=c1ccc2nc(-c3ccccc3)nn(-c3ccccc3)c-2c1,102%
12,NS(=O)(=O)c1ccc(N2N=C(c3ccc(-c4ccccc4)cc3)CC2c2ccc(Cl)cc2)cc1 (stereo unspecified),95%
13,O=C(NC1CCCC1)c1ccc(N2CCC(NCc3cccc(C(F)(F)F)c3)CC2)cc1,94.2%
14,COc1cc(OC)cc(-c2ccc(-c3ccc(C(=N)N)cn3)o2)c1,-0.187% (active)
15,COc1ccc(-c2oncc2-c2cc(OC)c3c(c2)OCO3)cc1,37.9%
16,COc1cc2ccnc(C=O)c2cc1OC,93.1%
17,N#Cc1ccc(-n2cnc(NC(=O)[C@H]3CCN(C#N)C3)c2)cc1,23.8%
18,Oc1ccccc1-c1nnc(Cn2c(Cc3cccc4ccccc34)nc3ccccc32)o1,96.8%
19,Fc1ccc(Nc2ccnc(N3CCN(c4ccnc5cc(Cl)ccc45)CC3)n2)cc1,55.9%
